Compound activity: PubChem, National Center for Advancing Translational Sciences (NCATS)
The list is not random: actives were taken first. Their share in the collection is about 1.8%.
Imprint erasure – qHTS Assay for Compounds that Induce Erasure of Genomic Imprints; mouse ES Peg3-LacZ reporter, beta-gal luminescence, 40 h; Potency, µM (top dose mostly 60.7 µM), for the others: at the top dose activity change, positive = activation, usual class: activators; 0.02% of 110,000 active; AID 1948, 2009
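Readout: BetaGlo luminescence (5 min, room temp) for LacZ from the normally silent maternal Peg3 allele in female Peg3LacZ-Neo ES cells. Cells 300/well, 40 h, 37C, 5% CO2. Data normalized per plate to negative controls.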
p53ts 39C kill – qHTS Screen for Compounds that Selectively Target Cancer Cells with p53 Mutations: Cytotoxicity of p53ts Cells at the Nonpermissive Temperature; Potency, µM (highest dose often 46.1 µM), without a hit: at the highest dose activity change, negative = cell killing, actives largely listed as cytotoxic; H1299-p53A138V viability at 39C, ATP luminescence, 24 h; 1.5% of 130,000 active; note: % is set by controls: 0 for no effect and ±100 for the full control effect; nearly all actives have a fitted effect of over 55% in size
p53ts 32C tox – qHTS Screen for Compounds that Selectively Target Cancer Cells with p53 Mutations: Cytotoxicity of p53ts Cells at the Permissive Temperature. Potency, µM (titrated, usually from 46.1 µM), without a hit: at the highest dose activity change, negative = cytotoxicity, usual class: cytotoxic. 0.93% of 130,000 active. H1299-p53A138V at 32C, ATP luminescence viability, 24 h;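 note: 0% = DMSO and -100% = full killing by reference compound; nearly all actives have a fitted effect of over 55% in size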
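Viability by ATPlite luminescence after 24 h compound treatment (up to 46 uM) at the permissive 32C. Cells are H1299 carrying p53 A138V. Scale runs from DMSO basal to 100 uM tamoxifen as full kill; AC50 from Hill fits.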
Starred values were filed as active, the others as inactive; ? = inconclusive; . = no result given; [ ] = remark or other dose. Calls come from the whole dose curve; as a rule, active = well fitted curve in the direction sought with a large enough effect; inconclusive = small, poorly fitted or top-dose-only effect, or another doubt; inactive = no such curve, though single readings can be large; an effect the other way counts as inactive or inconclusive. Potency is the fitted concentration of half-maximal effect.

SMILES | Imprint erasure | p53ts 39C kill | p53ts 32C tox
Cc1cc(N2CCN(C)CC2)nc2ccc(NC(=O)Nc3ccc(F)cc3)cc12 | -10.3%[10.9 µM] | ? | -12.7%
Cc1ccc(-c2nc(CS(=O)(=O)CC(=O)NCc3ccc(Cl)cc3)c(C)o2)cc1 | 22.4%[10.9 µM] | -9.6% | -1.0%
Cc1cccc(NC(=O)CSc2nc(=O)n(Cc3cccnc3)c3c2CCC3)c1C | -15.0%[10.9 µM] | -15.4% | -7.7%
c1ccc2c(c1)Cn1nnnc1-2 | 13.7% | -7.0% | 6.0%
CC(C)c1ccc(C2N=C(N)Nc3nc4ccccc4n32)cc1 (stereo not drawn) | -5.7%[10.9 µM] | 10µM* | 2.2%
O=C(Nc1cccs1)Nc1cc(C(F)(F)F)ccc1Cl | -18.3%[10.9 µM] | 25.1µM* | -13.6%
CN(C)C(=O)c1ccc(-c2nc(-n3ccnc3)c3ccccc3n2)cc1 | -63.6% | 10µM* | 7.94µM*
CCCOc1ccc(C(=O)Nc2nonc2-c2ccc(OCC)cc2)cc1 | -12.5%[10.9 µM] | -0.3% | 5.6%
O=C(Nc1ccccc1C(F)(F)F)c1cc2ccccn2n1 | -31.2%[10.9 µM] | 7.94µM* | 10µM*
Cc1cccc(NC(=O)CN2C(=O)c3cccc4cccc2c34)c1C | 2.6%[10.9 µM] | -12.8% | 3.7%
Cc1ccc(NC(=O)c2cnn3c(C(F)F)cc(-c4ccccc4)nc23)cc1F | -5.3%[10.9 µM] | 7.9% | -4.3%
COc1ccc2oc(-c3ccc(O)cc3)cc(=O)c2c1 | -86.6% | 7.94µM* | 5.01µM*
Cc1ccccc1CCNC(=O)c1ccc2c(c1)nc1n2CCOC1 | -14.9%[10.9 µM] | 6.31µM* | 7.94µM*
CCOC(=O)c1c(C)[nH]c(C)c1S(=O)(=O)N(C)CC(=O)Nc1ccc(CC)cc1 | -8.8%[10.9 µM] | -17.5% | -0.1%
Cc1ccc(C(=O)N2CCC(c3c[nH]c4ccccc34)(c3c[nH]c4ccccc34)CC2)cc1 | 15.5%[10.9 µM] | -13.8% | 24.3%
O=C(CSCCO)Nc1cc(C(F)(F)F)ccc1Cl | -1.2% | 5.2% | -2.7%
CS(=O)(=O)c1oc(-c2ccc(F)cc2)nc1S(=O)(=O)c1ccc(Cl)cc1 | -39.9%[10.9 µM] | 3.98µM* | 12.6µM*
O=C(Cc1cc(=O)[nH]c(=O)[nH]1)NCC1CCCO1 (stereo not drawn) | -26.0% | 20µM* | -9.9%
CC(C)(C)c1ccc(C(=O)Nc2cnccn2)cc1 | -61.3% | 5.01µM* | 5.01µM*
CCc1nnc(NC(=O)c2ccc(OC)cc2OC)s1 | -45.3% | ? | 15.8µM*
CN1CCc2cc(NC(=O)Nc3cccnc3)ccc21 | -35.9% | ? | ?
COC(=O)c1ccc(N2C(=O)CC(SCCN)C2=O)cc1 (stereo not drawn) | . | -17.6% | -29.8%
O=C(Nc1ccon1)c1csc2c1CCCC2 | 0.0% | -4.2% | -12.7%
COc1ccc(NC(=O)c2ccc(-c3ccc(-c4noc(C)n4)cc3C)cc2)cc1N1CCN(C)CC1 | -30.6% | 20µM* | ?
Cc1cccc(OCC(O)Cn2c(=N)n(CCN3CCCCC3)c3ccccc32)c1 (stereo not drawn) | -31.6% | 12.6µM* | -15.2%
SMILES | Imprint erasure | p53ts 39C kill | p53ts 32C tox
CC(C)c1ccc(Cc2cn3cc(-c4cc5ccccc5oc4=O)nc3s2)cc1 | -20.1%[10.9 µM] | -19.1% | 6.8%
COc1cccc(NS(=O)(=O)c2cn(C)c(=O)n(C)c2=O)c1 | -80.0% | 12.6µM* | 7.94µM*
CO/N=C1/[C@H]2O[C@@H]2[C@@H](O)[C@H]2[C@H]1CCn1c(=O)n(-c3ccccc3)c(=O)n12 | . | 0.4%[9.22 µM] | 5.0%[9.22 µM]
O=C(CS(=O)(=O)Cc1ccccc1)N1CCN(Cc2ccc3c(c2)OCO3)CC1 | -63.8% | 12.6µM* | 12.6µM*
CCCC(=O)Nc1ccc2nn(-c3ccc(CC)cc3)nc2c1 | -10.1%[10.9 µM] | 10µM* | -17.4%
Cc1ccc(C(=O)Nc2sc3c(c2C(=O)O)CCCCC3)o1 | -93.5% | 6.31µM* | 7.94µM*
c1cncc(CNc2nc(-c3ccoc3)nc3ccccc23)c1 | ? | 6.6% | 3.6%
COc1ccc(N2CCN(C(CNC(=O)C(=O)NCCCN(C)C)c3cccnc3)CC2)cc1 (stereo not drawn) | -3.8%[10.9 µM] | -1.0% | 1.2%
c1cn2c(NC3CCCC3)c(-c3ccc(N4CCOCC4)cc3)nc2cn1 | -8.7% | 15.8µM* | 10µM*
O=C(c1cc(-c2ccccc2)nc2ccccc12)N1CCN(c2ccccn2)CC1 | -24.6% | -15.1% | -13.3%
O=C(Nc1ccccn1)c1ccc2ccccc2n1 | -83.0% | 15.8µM* | 15.8µM*
COc1ccccc1-c1nnc(Nc2nc3c(OC)cccc3s2)o1 | -58.4% | ? | 3.8%
Cc1ccc2scc(N3CCN(c4cccc(C(F)(F)F)c4)CC3)c(=O)c2c1 | -24.8%[10.9 µM] | ? | -3.9%
CCOc1ccc(CCNC(=O)CCCn2nc(C)c3sc4ccccc4c3c2=O)cc1 | -10.0%[10.9 µM] | ? | -16.6%
O=c1cc(-c2cccc(O)c2)oc2cccc(O)c12 | -19.0% | -3.9% | -2.9%
O=C(Nc1ccc2c(c1)OCO2)c1cccs1 | -77.8% | ? | ?
Cn1cc(C(=O)c2ccccc2)cc1-c1nc2ccccc2n1C | -12.8% | -7.1% | 3.4%
O=S(=O)(O)c1ccc(NN(c2c(O)ccc3ccccc23)S(=O)(=O)O)cc1 | -88.9%[10.9 µM] | -2.0%[9.22 µM] | 7.4%[9.22 µM]
CCOC(=O)c1cccc(NC(=O)COc2ccc3c(C)cc(=O)oc3c2)c1 | 5.7%[10.9 µM] | -0.7% | 11.2%
O=C(Nc1cccnc1)c1ccc(NC(=O)c2ccco2)cc1 | -10.6% | 16.7% | 5.3%
COc1cccc(CNC(=O)Cn2c(C)c3cnn(-c4ccccc4)c(=O)c3c2C)c1 | -3.7%[10.9 µM] | 0.7% | 8.6%
CCN(Cc1ccccc1)C(=O)c1cc2ccc3cccnc3c2[nH]1 | -4.3%[10.9 µM] | 31.6µM* | ?
CC[C@@H](CS(=O)(=O)O)[N+](=O)[O-] | 11.6%[10.9 µM] | -3.3%[9.22 µM] | -6.4%[9.22 µM]
CCOC(=O)c1ccc2ncc3c(-c4ccccc4)nn(-c4ccc(F)c(Cl)c4)c3c2c1 | 9.0%[10.9 µM] | -15.2% | -1.6%
Cc1cccc(NS(=O)(=O)c2ccc3[nH]c(=O)ccc3c2)c1C | -14.7%[10.9 µM] | -20.6% | -10.8%
CCOc1ccc(NC(=O)C2CCCN(S(=O)(=O)c3ccc(Br)s3)C2)cc1 (stereo not drawn) | -7.1%[10.9 µM] | -6.6% | 7.0%
COc1ccc(/C=C\C(=O)Nc2ccccc2C(=O)O)cc1OC | -65.6% | 12.6µM* | 15.8µM*
COCC1C2CC[C@H]3C(OCc4ccc(F)cc4C(F)(F)F)OC[C@]4(C)[C@H]3C2=C(CN4C(=O)OC(C)(C)C)[C@H](C)C1COC (stereo partly drawn) | -18.4% | -11.7% | 6.4%
COc1ccccc1NC(=O)c1nc(SCc2ccc(F)cc2)ncc1Cl | -11.5%[10.9 µM] | -2.3% | 0.6%
CN(C)c1ccc(CNC(=O)c2sc3ncccc3c2-n2cccc2)cc1 | -10.3%[10.9 µM] | -19.8% | -4.6%
